Among all 320,000 compounds or so, about 2,100 (0.66%) were called active. Inconclusive results (about 53%) are left out. Calls follow the shape of the dose curve; as a rule, active = well fitted inhibition curve with a large enough effect in the signal ratio, with a control signal flat (not every such curve was filed as active); inconclusive = small, poorly fitted or top-dose-only effect, or effect the other way, or a change in a side signal; inactive = flat fitted curve, though single readings scatter; the % refers to the signal ratio. For the sample, actives were picked, then their nearest neighbours and some compounds at random.
Potency is read from the fitted curve at half-maximal effect.

This assay in a line: qHTS Assay for Lipid Storage Modulators in Drosophila S3 Cells.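 As to cell number change: cells counted by Cell Tracker Red CMTPX staining in the red channel.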 As to lipid storage change, negative = inhibition: % is scaled to controls: 0 for no effect and ±100 for the full control effect. The note with it: BODIPY lipid droplet fluorescence, 18-24 h, cells fed with added oleic acid; cell number change: measured here: cell count max response; series mostly up to 46.1 µM; lipid storage change, negative = inhibition: at the top concentration. In a few lines:
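Laser-scanning cytometry quantifies lipid droplet accumulation (500–530 nm total intensity; droplet/cell object ratio) in oleic acid-fed (400 uM added) Drosophila S3 cells treated with a concentration series. 20 uM Triacsin C defined 100% inhibition.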
Background: Quantitative high-throughput screening tests each substance at several concentrations.
Turning to `O=C(CSc1ccccc1)Nc1nnc(C2CC2)s1`, the “lipid storage change, negative = inhibition” value was -5.17% (inactive) and the cell number change is 6.15%.
In the case of `CCOC(=O)c1cc(-c2ccccc2)nn1Cc1cc(CC)no1`, the “lipid storage change, negative = inhibition” value was 3.3% (inactive) and the cell number change is -20.2%.
With `O=C(Nc1ccccc1)c1cc(S(=O)(=O)N2CCOCC2)cs1`, the molecule was called inactive.
As for `CC(c1ccc(O)cc1)(c1ccc(O)cc1)c1ccc(CCBr)cc1`, the “lipid storage change, negative = inhibition” value was -11.7% (inactive) and the cell number change was -16%.
Taken in the same sequence, the figures for `O=C(OC(C(=O)Nc1ccc(Cl)cc1C(F)(F)F)c1ccccc1)C1=COCCO1` (stereo not drawn) were 6% (inactive) and -1.65%.
Taken in the same sequence, the figures for `O=C(NCc1nc2ccccc2[nH]1)C1=C[C@H](c2csc3ccccc23)C[C@H](OCc2ccc(CO)cc2)O1` were 14.1% (inactive) and 13.4%.
Taken in the same sequence, the figures for `Cc1ccc(NS(=O)(=O)c2ccc(C(=O)NCc3ccccn3)cc2)cc1` were -21% (inactive) and 0.232%.
`CCOC(=O)[C@H]1[C@H]2COc3ccccc3[C@@H]2N2C(=O)c3cc(OC)ccc3NC(=O)[C@@]12C`: the “lipid storage change, negative = inhibition” value is 6.45% (inactive) and the cell number change came out at -11.2%.
As for `CC1CCc2cc(F)ccc2N1C(=O)CSc1nnc2c(n1)[nH]c1ccc(F)cc12` (stereo not drawn), the “lipid storage change, negative = inhibition” value is -15.2% (inactive) and the cell number change was found to be -17.4%.
Turning to `CC(NC(=O)CN(c1ccc(F)cc1)S(C)(=O)=O)c1ccccc1` (stereo not drawn), the Potency is 4.11 µM (active) and the cell number change is -10.2%.
With `CCc1cccc(OCC(=O)Nc2ccccc2N2CCCC2)c1`, the “lipid storage change, negative = inhibition” value was -9.11% (inactive) and the cell number change was -24.4%.
For `Cn1nc(-c2ccccc2)cc1NC(=O)Nc1ccccc1F`, the “lipid storage change, negative = inhibition” value was -20.6% (inactive) and the cell number change was -4%.
As to `CCc1nnc(NC(=O)CSc2nnc(C)n2CC2CCCO2)s1` (stereo not drawn), the “lipid storage change, negative = inhibition” value was 22.4% (inactive) and the cell number change was 6.32%.
`CCN(CC)c1nc2n(c(=O)n1)CCN2CC`: the Potency is 5.17 µM (active) and the cell number change was 14.9%.
`Cc1oc(-c2ccccc2F)nc1CN1CCC(C(=O)NCc2cccnc2)CC1`: the molecule was classed as inactive and the cell number change was found to be 15.7%.
For the molecule `COc1ccc(C(=S)N2CCOCC2)cc1OC(=O)c1ccccc1Cl`, the “lipid storage change, negative = inhibition” value is -28.4% (inactive) and the cell number change is 11.8%.
In the case of `CCOc1ncccc1C(=O)Nc1cccc(S(=O)(=O)N2CCCCC2)c1`, the “lipid storage change, negative = inhibition” value is 25.8% (inactive) and the cell number change came to -15%.
Regarding `CCCCC1C2C(=O)N(c3ccccc3)C(=O)C2ON1c1ccccc1` (stereo not drawn), the “lipid storage change, negative = inhibition” value is 14.1% (inactive) and the cell number change was determined as -1.39%.
As for `Cc1cc(Nc2ccccc2)nc(NCc2ccccc2)n1`, the Potency was 8.2 µM (active) and the cell number change amounted to -27.7%.
In the case of `COc1ccc2c(c1)CCc1c(C(=O)NCc3ccc(Cl)cc3)noc1-2`, the result was inactive and the cell number change was 3.58%.
With `O=C(O)C1CC=CCC1C(=O)NCCc1ccccc1` (stereo not drawn), the Potency was 23.1 µM (active) and the cell number change was found to be 3.33%.
`CC(=O)c1cn(CC(=O)NCC2CCCO2)c2ccccc12` (stereo not drawn): the “lipid storage change, negative = inhibition” value was 18% (inactive) and the cell number change was 3.78%.
For the molecule `COc1cc(OC)cc(C(=O)/C=C2\Sc3ccccc3N2C)c1`, the “lipid storage change, negative = inhibition” value was 0.116% (inactive) and the cell number change was found to be 2.87%.
The matching figures for `CCOC(=O)c1cccc(N2C(N)=NC(N)=NC2(C)C)c1`: 1.48% (inactive) and 6.64%.
For the molecule `CC1CCN(c2ccc(NC(=O)c3cccnc3)cc2)CC1`, the Potency is 20.6 µM (active) and the cell number change was -20.1%.
For the molecule `CCCNc1c(F)c(F)c2c(C)c3ccccc3nc2c1F`, the Potency is 14.6 µM (active) and the cell number change is 13.7%.
`CC(C)=C1C2CCC1C(C(=O)Nc1cc(C)cc(C)c1)C2C(=O)O` (stereo not drawn): the “lipid storage change, negative = inhibition” value is 20.7% (inactive) and the cell number change was determined as 13.2%.
In the case of `Cc1ccc(NC(=O)CSc2ccc3nnc(-c4cccnc4)n3n2)cc1`, the “lipid storage change, negative = inhibition” value is -24.5% (inactive) and the cell number change was -9.27%.
Regarding `O=C(/C=C/c1ccc2c(c1)OCO2)Nc1nncs1`, the “lipid storage change, negative = inhibition” value was 2.26% (inactive) and the cell number change worked out at 12.8%.
Turning to `Nc1ccccc1-c1ccccc1N`, the “lipid storage change, negative = inhibition” value was 17.3% (inactive) and the cell number change was found to be 12.1%.
The matching figures for `Cn1nnnc1SCCNCc1ccccc1OCc1ccccc1`: -2.39% (inactive) and 16.4%.
For the molecule `Cc1ccc(C)c(S(=O)(=O)Nc2ccc(C(=O)NCC(c3ccco3)N3CCCCC3)cc2)c1` (stereo not drawn), the “lipid storage change, negative = inhibition” value was -6.69% (inactive) and the cell number change was 16%.
`COc1cc(C2NC(=O)NC(C)=C2C(=O)OC(C)(C)C)ccc1OCC(N)=O` (stereo not drawn): the “lipid storage change, negative = inhibition” value is 5.76% (inactive) and the cell number change worked out at 1.52%.
In the case of `CS/C(=N/S(=O)(=O)c1ccc(C)cc1)c1ccccc1`, the “lipid storage change, negative = inhibition” value was 19.1% (inactive) and the cell number change was -26.1%.
The matching figures for `CC1=NN(Cc2ccccc2)C(=O)C1`: -22.5% (inactive) and 11.6%.
Regarding `CN1CCN(NC(=S)Nc2ccccc2)CC1`, the outcome was inactive and the cell number change was 5.3%.
For the molecule `Cc1ccccc1-n1nc(C)c2cc(C(=O)N3CCN(S(=O)(=O)c4ccc(Cl)cc4)CC3)sc21`, the “lipid storage change, negative = inhibition” value is -0.0133% (inactive) and the cell number change is -4.24%.
Take `Cc1cc(C)cc(NC(=O)c2cc3c(=O)n4ccccc4nc3s2)c1`: the Potency was 6.51 µM (active) and the cell number change was -3.42%.
Regarding `CN=C1S/C(=C\c2c(OC)cc(OC)cc2OC)C(=O)N1C`, the Potency is 0.58 µM (active) and the cell number change worked out at -1.21%.
Consider `Cc1ccc(C(=O)NC(Cc2c[nH]c3ccccc23)C(=O)O)cc1` (stereo not drawn), for which the Potency was 16.4 µM (active) and the cell number change is 8.72%.
For the molecule `O=[N+]([O-])c1cccnc1NCCNc1ncc(C(F)(F)F)cc1Cl`, the molecule was called inactive and the cell number change was -29.3%.
As to `O=C(/C=C/c1ccccc1)NC(NC(=S)Nc1cc(Cl)ccc1Cl)C(Cl)(Cl)Cl` (stereo not drawn), the Potency was 16.4 µM (active) and the cell number change is -23.7%.
As for `COc1ccccc1NC(=O)c1ccc2snnc2c1`, the “lipid storage change, negative = inhibition” value is 2.87% (inactive) and the cell number change came out at 5.09%.
As for `O=C(NC1(C(=O)NC2CCCCC2)CCCCC1)c1ccc2c(c1)OCO2`, the “lipid storage change, negative = inhibition” value was -0.326% (inactive) and the cell number change worked out at 4.66%.
Taken in the same sequence, the figures for `Cc1cc(NC(=O)CSc2nc(C(C)(C)C)nc3ccccc23)no1` were -21.1% (inactive) and -18%.
With `COC(=O)c1c(NC(=O)c2ccco2)sc(C(=O)N2CCCC2)c1C`, the “lipid storage change, negative = inhibition” value is 19.5% (inactive) and the cell number change is -26.3%.
Taken in the same sequence, the figures for `Cc1cc(=O)n(C)c(=O)n1CCCCOc1cccc([N+](=O)[O-])c1` were 11.3% (inactive) and 11.9%.

The values above are taken from PubChem BioAssay AID2685 (National Center for Advancing Translational Sciences (NCATS), 2010).
